# Test results taken from PubChem BioAssay (EPA / NIEHS).
# The source made the active and inactive calls. How the source made its calls: active means hit-call score of the fitted dose curve at least 0.9, where 1 is the maximum; inactive means score below 0.9.
# Key:
# [1] = CEETOX_H295R_PROG: CeeTox H295R High-throughput Steroidogenesis Assay for Progesterone (PROG) (AID 2283442); details: actives raise or lower the signal
# Outline: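 Progesterone read-out: HPLC-MS/MS on MTBE extracts of conditioned medium after 48 h chemical exposure of forskolin-primed (10 uM, 48 h) H295R cells. Gain or loss of signal was fitted relative to DMSO baseline.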
# [2] = read-out: Tumor necrosis factor receptor superfamily member 6 (Homo sapiens) (UniProt P25445); experiment: LTEA_HepaRG_FAS: Life Technologies and Expression Analysis (LTEA) Assay for Fas cell surface death receptor (FAS) using HepaRG (AID 2283447); details: mRNA level, 48 h; actives raise or lower the signal
# Outline: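 Differentiated HepaRG cells in serum-free induction medium were exposed 48 h to 8 half-log concentrations up to 100 uM in 0.5% DMSO, in duplicate. FAS mRNA was measured by qRT-PCR normalised to ACTB, GAPDH and POLR2A; bidirectional fit versus DMSO.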
# [3] = read-out: Fatty acid synthase (Homo sapiens) (UniProt P49327); experiment: LTEA_HepaRG_FASN: Life Technologies and Expression Analysis (LTEA) Assay for Fatty Acid Synthase (FASN) using HepaRG (AID 2283448); details: mRNA level, 48 h; actives raise or lower the signal
# Outline: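 FASN transcript measured by TaqMan qRT-PCR, normalised to three housekeeping genes, after 48 h chemical exposure of HepaRG cells. Eight-point half-log series from 100 uM in 0.5% DMSO, duplicates; gain or loss fitted against vehicle.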
# [4] = read-out: Cyclin D2 (CCND2), CCND2 (gene 894); experiment: LTEA_HepaRG_CCND2: Life Technologies and Expression Analysis (LTEA) Assay for Cyclin D2 (CCND2) using HepaRG (AID 2283449); details: mRNA level, 48 h; actives raise or lower the signal;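 further: CCND2 transcript measured by TaqMan qRT-PCR and normalised to three housekeeping genes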
# Outline: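 HepaRG, 48 h dosing, 8-pt half-log curve from 100 uM, 0.5% DMSO; duplicate wells. Readout: CCND2 transcript by microfluidic qRT-PCR, housekeeping-normalised; bidirectional fit vs DMSO baseline.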
# [5] = read-out: Cyclin Dependent Kinase Inhibitor 1A (CDKN1A), CDKN1A (gene 1026); experiment: LTEA_HepaRG_CDKN1A: Life Technologies and Expression Analysis (LTEA) Assay for Cyclin Dependent Kinase Inhibitor 1A (CDKN1A) using HepaRG (AID 2283450); details: mRNA level, 48 h; actives raise or lower the signal
# Outline: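 HepaRG, 48 h dosing, 8-pt half-log series from 100 uM top, 0.5% DMSO vehicle, duplicates. Readout: TaqMan qRT-PCR of CDKN1A transcript, housekeeping-normalized (ACTB, GAPDH, POLR2A). Up/down curve fit relative to DMSO.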
# [6] = read-out: Cyclin D1 (CCND1), CCND1 (gene 595); experiment: LTEA_HepaRG_CCND1: Life Technologies and Expression Analysis (LTEA) Assay for Cyclin D1 (CCND1) using HepaRG (AID 2283451); details: mRNA level, 48 h; actives raise or lower the signal
# Outline: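 qRT-PCR (Fluidigm 96.96 array) read-out of transcript level, housekeeping-normalized (ACTB/GAPDH/POLR2A). HepaRG cells, 48 h chemical exposure, 8-point half-log series from 100 uM, 0.5% DMSO vehicle; gain or loss relative to DMSO baseline.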
# [7] = read-out: catalase (CAT), CAT (gene 847); experiment: LTEA_HepaRG_CAT: Life Technologies and Expression Analysis (LTEA) Assay for catalase (CAT) using HepaRG (AID 2283452); details: mRNA level, 48 h; actives raise or lower the signal
# Outline: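 HepaRG cells in serum-free induction medium, 0.5% DMSO vehicle, exposed 48 h in duplicate over 8 half-log concentrations from 100 uM. CAT mRNA measured by qRT-PCR, normalized to ACTB, GAPDH, POLR2A; bidirectional fit versus DMSO.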
# [8] = read-out: flavin-containing dimethylaniline monooxygenases 3 (FMO3), FMO3 (gene 2328); experiment: LTEA_HepaRG_FMO3: Life Technologies and Expression Analysis (LTEA) Assay for flavin-containing dimethylaniline monooxygenases 3 (FMO3) using HepaRG (AID 2283453); details: mRNA level, 48 h; actives raise or lower the signal
# Outline: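 FMO3 transcript quantified by TaqMan qRT-PCR against three housekeeping genes after 48 h chemical exposure of HepaRG cells. Eight-point half-log series, top 100 uM, 0.5% DMSO vehicle; phenobarbital 1mM induction control; up- or down-regulation fitted.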
# [9] = read-out: Cytochrome P450 (CYP1A1), CYP1A1 (gene 1543); experiment: LTEA_HepaRG_CYP1A1: Life Technologies and Expression Analysis (LTEA) Assay for Cytochrome P450 (CYP1A1) using HepaRG (AID 2283454); details: mRNA level, 48 h; actives raise or lower the signal
# Outline: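 qRT-PCR read-out: CYP1A1 transcript normalized to three housekeeping genes, fitted bidirectionally against 0.5% DMSO vehicle baseline. Human HepaRG cells, 48 h chemical exposure, 8-point half-log series topping at 100 uM.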
# [10] = read-out: Forkhead box O1 (FOXO1), FOXO1 (gene 2308); experiment: LTEA_HepaRG_FOXO1: Life Technologies and Expression Analysis (LTEA) Assay for Forkhead box O1 (FOXO1) using HepaRG (AID 2283456); details: mRNA level, 48 h; actives raise or lower the signal
# Outline: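 HepaRG, 48 h exposure, 8-pt half-log series from 100 uM in 0.5% DMSO, duplicates; Fluidigm qRT-PCR mRNA, housekeeping-normalised; bidirectional fit vs DMSO baseline.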
# [11] = read-out: growth arrest and DNA damage 45 (GADD45A), GADD45A (gene 1647); experiment: LTEA_HepaRG_GADD45A: Life Technologies and Expression Analysis (LTEA) Assay for growth arrest and DNA damage 45 (GADD45A) using HepaRG (AID 2283458); details: mRNA level, 48 h; actives raise or lower the signal
# Outline: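 GADD45A expression was measured by TaqMan qRT-PCR against three housekeeping genes (ACTB, GAPDH, POLR2A) after 48 h treatment of HepaRG cells. Eight-point half-log series up to 100 uM in 0.5% DMSO, run in duplicate.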
# [12] = read-out: ABC Transporter (ABCB1), ABCB1 (gene 5243); experiment: LTEA_HepaRG_ABCB1: Life Technologies and Expression Analysis (LTEA) Assay for ABC Transporter (ABCB1) using HepaRG (AID 2283460); details: mRNA level, 48 h; actives raise or lower the signal
# Outline: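 HepaRG, 48 h exposure, 8-pt half-log series from 100 uM, 0.5% DMSO vehicle, duplicates. Readout: ABCB1 transcript by Fluidigm TaqMan qRT-PCR, housekeeping-normalized; bidirectional curve fit vs DMSO baseline.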
# [13] = read-out: ABC Transporter (ABCC3), ABCC3 (gene 8714); experiment: LTEA_HepaRG_ABCC3: Life Technologies and Expression Analysis (LTEA) Assay for ABC Transporter (ABCC3) using HepaRG (AID 2283462); details: mRNA level, 48 h; actives raise or lower the signal
# Outline: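 qRT-PCR read-out of ABCC3 transcript, normalized to three housekeeping genes (ACTB, GAPDH, POLR2A), after 48 h chemical exposure of human HepaRG cells. Eight half-log concentrations, highest 100 uM, in 0.5% DMSO; gain or loss fitted relative to DMSO baseline.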
# [14] = read-out: ABC Transporter (ABCB11), ABCB11 (gene 8647); experiment: LTEA_HepaRG_ABCB11: Life Technologies and Expression Analysis (LTEA) Assay for ABC Transporter (ABCB11) using HepaRG (AID 2283463); details: mRNA level, 48 h; actives raise or lower the signal
# Outline: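 HepaRG, 48 h exposure, 8-pt half-log CRC top 100 uM, 0.5% DMSO vehicle, duplicates. Readout: TaqMan qRT-PCR of ABCB11 mRNA, housekeeping-normalized (ACTB/GAPDH/POLR2A). Bidirectional fit vs DMSO baseline.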
# [15] = read-out: ABC Transporter (ABCC2), ABCC2 (gene 1244); experiment: LTEA_HepaRG_ABCC2: Life Technologies and Expression Analysis (LTEA) Assay for ABC Transporter (ABCC2) using HepaRG (AID 2283464); details: mRNA level, 48 h; actives raise or lower the signal
# Outline: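 qRT-PCR (TaqMan, Fluidigm array) read-out of ABCC2 mRNA, normalized to three housekeeping genes. Differentiated HepaRG cells were treated 48 h in serum-free induction medium with 8-point half-log series from 100 uM in 0.5% DMSO; curves fitted bidirectionally relative to DMSO.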
# [16] = read-out: Broad substrate specificity ATP-binding cassette transporter ABCG2 (Homo sapiens) (UniProt Q9UNQ0); experiment: LTEA_HepaRG_ABCG2: Life Technologies and Expression Analysis (LTEA) Assay for ABC Transporter (ABCG2) using HepaRG (AID 2283465); details: mRNA level, 48 h; actives raise or lower the signal
# Outline: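 HepaRG, 48 h exposure, 8-pt half-log series from 100 uM, 0.5% DMSO vehicle, duplicates. Readout: ABCG2 transcript by qRT-PCR (Fluidigm array), housekeeping-normalized; bidirectional curve fit relative to DMSO baseline.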
# [17] = read-out: CFLAR gene, CFLAR (gene 8837); experiment: LTEA_HepaRG_CFLAR: Life Technologies and Expression Analysis (LTEA) Assay for CFLAR gene using HepaRG (AID 2283455); details: mRNA level, 48 h; actives raise or lower the signal
# Outline: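 qRT-PCR read-out (Fluidigm/TaqMan) of CFLAR mRNA, normalized to three housekeeping genes, in differentiated human HepaRG cells after 48 h chemical exposure; 8-point half-log series from 100 uM in 0.5% DMSO; bidirectional curve fitting versus DMSO.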
# [18] = read-out: Forkhead box O3 (FOXO3), FOXO3 (gene 2309); experiment: LTEA_HepaRG_FOXO3: Life Technologies and Expression Analysis (LTEA) Assay for Forkhead box O3 (FOXO3) using HepaRG (AID 2283459); details: mRNA level, 48 h; actives raise or lower the signal
# Outline: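 qRT-PCR readout of FOXO3 transcript, normalized to three housekeeping genes (ACTB, GAPDH, POLR2A); gain or loss fitted against 0.5% DMSO vehicle. HepaRG cells, 48 h chemical exposure, 8-point half-log series, top 100 uM.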
# [19] = read-out: growth arrest and DNA damage 45 (GADD45B), GADD45B (gene 4616); experiment: LTEA_HepaRG_GADD45B: Life Technologies and Expression Analysis (LTEA) Assay for growth arrest and DNA damage 45 (GADD45B) using HepaRG (AID 2283461); details: mRNA level, 48 h; actives raise or lower the signal
# Outline: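 qRT-PCR read-out (Fluidigm TaqMan, housekeeping-normalized) of mRNA change in human HepaRG cells after 48 h chemical exposure; 8-point curve, top 100 uM, half-log steps, 0.5% DMSO vehicle; gain or loss fitted relative to DMSO baseline.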
# Fatty acid synthase (Homo sapiens), sequence (P49327 whole entry, looked up): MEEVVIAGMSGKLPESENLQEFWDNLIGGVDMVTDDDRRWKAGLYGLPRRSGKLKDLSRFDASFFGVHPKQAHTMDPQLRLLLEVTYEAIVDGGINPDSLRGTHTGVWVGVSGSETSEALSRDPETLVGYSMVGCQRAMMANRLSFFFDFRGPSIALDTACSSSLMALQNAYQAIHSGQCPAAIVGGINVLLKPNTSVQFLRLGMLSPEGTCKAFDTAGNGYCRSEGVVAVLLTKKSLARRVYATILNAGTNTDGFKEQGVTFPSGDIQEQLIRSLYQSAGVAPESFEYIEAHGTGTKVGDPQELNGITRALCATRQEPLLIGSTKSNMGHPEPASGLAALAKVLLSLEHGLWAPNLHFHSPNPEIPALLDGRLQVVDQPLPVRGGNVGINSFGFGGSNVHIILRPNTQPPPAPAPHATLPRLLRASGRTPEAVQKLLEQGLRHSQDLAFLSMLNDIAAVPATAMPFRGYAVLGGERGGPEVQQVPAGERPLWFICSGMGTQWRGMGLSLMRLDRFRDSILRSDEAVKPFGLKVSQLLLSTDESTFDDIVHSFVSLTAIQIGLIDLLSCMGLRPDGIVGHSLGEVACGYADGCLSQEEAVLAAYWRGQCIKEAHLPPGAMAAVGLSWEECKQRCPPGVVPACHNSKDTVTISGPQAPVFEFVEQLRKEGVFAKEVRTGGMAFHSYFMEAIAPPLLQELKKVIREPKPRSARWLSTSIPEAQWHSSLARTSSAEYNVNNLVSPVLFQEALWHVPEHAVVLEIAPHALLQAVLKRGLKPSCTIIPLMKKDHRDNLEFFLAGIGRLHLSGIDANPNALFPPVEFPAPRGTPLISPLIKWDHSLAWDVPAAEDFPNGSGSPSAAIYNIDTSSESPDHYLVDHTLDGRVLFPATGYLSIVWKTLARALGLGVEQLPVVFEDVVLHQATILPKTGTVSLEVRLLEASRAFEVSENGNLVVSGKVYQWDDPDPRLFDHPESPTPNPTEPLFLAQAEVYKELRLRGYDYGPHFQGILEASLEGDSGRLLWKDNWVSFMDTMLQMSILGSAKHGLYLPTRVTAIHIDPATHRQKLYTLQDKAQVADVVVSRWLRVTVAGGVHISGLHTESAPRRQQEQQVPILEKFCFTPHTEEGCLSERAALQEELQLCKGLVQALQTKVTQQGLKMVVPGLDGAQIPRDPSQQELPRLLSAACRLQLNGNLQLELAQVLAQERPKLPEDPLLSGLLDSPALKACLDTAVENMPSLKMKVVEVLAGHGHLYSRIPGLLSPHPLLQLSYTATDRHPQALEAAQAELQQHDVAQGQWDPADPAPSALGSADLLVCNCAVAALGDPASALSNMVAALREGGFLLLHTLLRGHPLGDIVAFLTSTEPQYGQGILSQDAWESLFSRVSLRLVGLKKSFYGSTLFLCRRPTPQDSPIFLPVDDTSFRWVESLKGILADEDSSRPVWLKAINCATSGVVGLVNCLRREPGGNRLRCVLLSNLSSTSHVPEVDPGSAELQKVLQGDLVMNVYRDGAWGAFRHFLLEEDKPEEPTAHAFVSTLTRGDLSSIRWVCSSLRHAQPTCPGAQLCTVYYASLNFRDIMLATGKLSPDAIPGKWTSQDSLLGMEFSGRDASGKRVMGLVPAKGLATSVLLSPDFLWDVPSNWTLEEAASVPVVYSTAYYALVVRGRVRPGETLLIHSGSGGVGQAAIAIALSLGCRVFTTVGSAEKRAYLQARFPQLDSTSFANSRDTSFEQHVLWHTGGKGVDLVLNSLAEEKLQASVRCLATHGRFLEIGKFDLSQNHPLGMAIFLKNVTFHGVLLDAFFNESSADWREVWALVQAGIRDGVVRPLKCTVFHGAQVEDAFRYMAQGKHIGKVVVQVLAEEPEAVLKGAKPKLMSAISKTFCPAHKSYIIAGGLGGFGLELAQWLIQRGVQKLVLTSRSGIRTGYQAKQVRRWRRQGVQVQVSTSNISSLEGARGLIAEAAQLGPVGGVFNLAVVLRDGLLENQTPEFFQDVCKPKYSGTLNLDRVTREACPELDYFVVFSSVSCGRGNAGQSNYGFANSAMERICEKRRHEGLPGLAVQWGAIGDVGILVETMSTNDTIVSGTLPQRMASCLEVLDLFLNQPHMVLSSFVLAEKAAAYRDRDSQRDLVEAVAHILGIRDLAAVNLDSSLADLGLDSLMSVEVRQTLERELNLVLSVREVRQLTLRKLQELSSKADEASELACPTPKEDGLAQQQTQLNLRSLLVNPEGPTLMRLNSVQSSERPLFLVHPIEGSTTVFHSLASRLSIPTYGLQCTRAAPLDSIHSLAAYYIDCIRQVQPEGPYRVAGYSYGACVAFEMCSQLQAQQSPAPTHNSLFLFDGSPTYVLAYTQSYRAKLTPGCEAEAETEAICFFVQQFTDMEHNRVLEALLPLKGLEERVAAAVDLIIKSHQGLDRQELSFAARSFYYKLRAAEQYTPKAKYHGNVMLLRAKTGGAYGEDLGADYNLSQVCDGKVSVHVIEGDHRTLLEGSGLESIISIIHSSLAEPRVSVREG
# Broad substrate specificity ATP-binding cassette transporter ABCG2 (Homo sapiens), sequence (Q9UNQ0 whole entry, looked up): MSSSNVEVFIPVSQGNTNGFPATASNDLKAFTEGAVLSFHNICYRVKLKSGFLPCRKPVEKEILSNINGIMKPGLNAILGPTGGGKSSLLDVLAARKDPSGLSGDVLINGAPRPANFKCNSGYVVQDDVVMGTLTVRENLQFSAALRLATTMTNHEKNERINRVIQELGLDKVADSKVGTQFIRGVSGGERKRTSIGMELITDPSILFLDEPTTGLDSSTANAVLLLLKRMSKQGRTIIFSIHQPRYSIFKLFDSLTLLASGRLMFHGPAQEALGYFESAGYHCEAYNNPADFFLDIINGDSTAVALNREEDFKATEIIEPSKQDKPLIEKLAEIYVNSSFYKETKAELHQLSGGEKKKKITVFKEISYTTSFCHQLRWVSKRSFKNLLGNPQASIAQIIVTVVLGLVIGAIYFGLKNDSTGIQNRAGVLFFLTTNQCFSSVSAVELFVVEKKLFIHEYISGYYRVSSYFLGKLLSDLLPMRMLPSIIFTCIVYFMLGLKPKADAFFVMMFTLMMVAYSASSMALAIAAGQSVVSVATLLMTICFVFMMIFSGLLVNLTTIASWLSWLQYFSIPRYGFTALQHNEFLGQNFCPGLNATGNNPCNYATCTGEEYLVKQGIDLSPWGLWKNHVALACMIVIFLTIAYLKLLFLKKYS
structure (smiles),measurement,setting,value
COCC(=O)N(c1c(C)cccc1C)C(C)C(=O)OC (stereo unspecified),outcome,[1],inactive
same,outcome,[2],inactive
same,outcome,[3],inactive
same,AC50,[4],0.0815 µM (active)
same,outcome,[5],inactive
same,outcome,[6],inactive
same,outcome,[7],inactive
same,outcome,[8],inactive
same,outcome,[9],inactive
same,outcome,[10],inactive
same,outcome,[11],inactive
same,outcome,[12],inactive
same,outcome,[13],inactive
same,outcome,[14],inactive
same,outcome,[15],inactive
same,outcome,[16],inactive
CC(C)Nc1nc(Cl)nc(NC(C)C)n1,outcome,[1],inactive
same,outcome,[2],inactive
same,outcome,[3],inactive
same,outcome,[5],inactive
same,outcome,[6],inactive
same,AC50,[7],16.8 µM (active)
same,outcome,[8],inactive
same,AC50,[9],41.2 µM (active)
same,outcome,[17],inactive
same,outcome,[10],inactive
same,outcome,[11],inactive
same,outcome,[18],inactive
same,AC50,[12],19.8 µM (active)
same,outcome,[19],inactive
same,outcome,[13],inactive
same,AC50,[14],73.3 µM (active)
same,AC50,[15],9.77 µM (active)
same,outcome,[16],inactive
CCCC(=NOCC)C1=C(O)CC(CC(C)SCC)CC1=O (stereo unspecified),outcome,[1],inactive
same,outcome,[2],inactive
same,outcome,[3],inactive
same,outcome,[4],inactive
same,outcome,[5],inactive
same,outcome,[6],inactive
same,outcome,[7],inactive
same,outcome,[8],inactive
same,AC50,[9],73.9 µM (active)
same,outcome,[17],inactive
same,outcome,[10],inactive
same,outcome,[11],inactive
same,outcome,[12],inactive
same,outcome,[13],inactive
same,outcome,[14],inactive
same,outcome,[15],inactive
same,outcome,[16],inactive
